Biological target: T1, USP38 (UniProt Q8NB14)
T1 sequence (whole entry): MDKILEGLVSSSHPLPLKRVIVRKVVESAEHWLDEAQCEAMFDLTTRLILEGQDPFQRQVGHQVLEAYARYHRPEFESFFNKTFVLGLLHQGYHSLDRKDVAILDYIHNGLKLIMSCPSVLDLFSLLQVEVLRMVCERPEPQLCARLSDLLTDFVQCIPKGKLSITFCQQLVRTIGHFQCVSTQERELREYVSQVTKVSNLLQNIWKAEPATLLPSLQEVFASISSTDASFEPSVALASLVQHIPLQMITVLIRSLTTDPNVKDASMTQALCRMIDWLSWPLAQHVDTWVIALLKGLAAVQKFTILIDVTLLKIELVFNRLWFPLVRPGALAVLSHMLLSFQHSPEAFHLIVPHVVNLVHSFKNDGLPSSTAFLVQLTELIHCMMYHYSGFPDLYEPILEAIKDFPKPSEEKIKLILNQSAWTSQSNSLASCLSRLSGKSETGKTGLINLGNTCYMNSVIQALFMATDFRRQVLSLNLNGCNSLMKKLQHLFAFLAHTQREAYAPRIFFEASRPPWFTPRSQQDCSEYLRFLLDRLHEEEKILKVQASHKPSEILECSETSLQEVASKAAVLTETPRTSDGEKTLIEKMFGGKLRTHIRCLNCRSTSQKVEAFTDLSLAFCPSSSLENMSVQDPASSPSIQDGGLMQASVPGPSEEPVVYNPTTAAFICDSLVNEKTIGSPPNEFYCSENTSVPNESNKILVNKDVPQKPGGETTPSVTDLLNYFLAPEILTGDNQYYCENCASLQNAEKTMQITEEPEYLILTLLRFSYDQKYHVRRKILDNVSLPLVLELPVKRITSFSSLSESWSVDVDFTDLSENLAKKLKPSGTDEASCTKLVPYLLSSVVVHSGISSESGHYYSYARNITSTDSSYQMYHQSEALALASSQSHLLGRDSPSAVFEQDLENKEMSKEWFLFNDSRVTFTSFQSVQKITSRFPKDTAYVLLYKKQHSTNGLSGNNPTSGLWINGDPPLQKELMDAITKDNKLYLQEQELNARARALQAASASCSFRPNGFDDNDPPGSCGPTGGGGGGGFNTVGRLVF
Assay: log2 ratio of Biotin-Ahx-Ub-VS probe labelling (compound/DMSO); higher = less target engagement, active = hit call of the paper (q ≤ 0.05, log2 ratio ≤ -1)
Details: treatment time: 3 h
Procedure, shortened: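 HEK293T lysate (495 µg per sample, in Tris/CHAPS/IGEPAL buffer with protease inhibitors) was treated in triplicate with compound over a concentration series or DMSO for 3 h, then with Biotin-Ahx-Ub-VS (0.5 µM final) for 1 h. Labelled DUBs were NeutrAvidin-enriched, digested with LysC and trypsin, and run by diaPASEF LC-MS/MS. Spectronaut label-free protein quantities were global-median-normalised. Values are average log2 ratios compound/DMSO from an unpaired t-test, using proteins with ≥2 unique peptides.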

Measured: log2 ratio of Biotin-Ahx-Ub-VS probe labelling

O=C(CCl)N[C@@H]1CCCc2ccccc21
inactive: compound concentration: 0.78uM -0.208 | compound concentration: 1.56uM -0.105 | compound concentration: 3.13uM -0.116 | compound concentration: 6.25uM -0.253 | compound concentration: 12.5uM -0.127 | compound concentration: 25uM -0.107 | compound concentration: 50uM -0.0917 | compound concentration: 100uM -0.166 | compound concentration: 200uM -0.233
